Results filed as inconclusive are left out. Values without a mark were called inactive. Calls of active or inactive are those of the source. The call rests on the fitted dose curve; in most records, active means well fitted inhibition curve with a large enough effect; inconclusive means small, poorly fitted or top-dose-only effect; inactive means flat fitted curve, though single readings scatter.
Legend:
CRL-7250 = normal cell line; test: Cytotoxic Profiling of Annotated Libraries Using Quantitative High-Throughput Screening (AID 1296008); conditions: Five cell lines viability, CellTiter-Glo ATP luminescence, 48-72 h; max response: hits give low values; further: potency means the concentration at half of the fitted maximal effect; on max response: on the % scale 0 is the no-effect control and ±100 the full control effect
Method in brief: (§1)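 Compounds were pin-transferred onto cells and incubated 48 or 72 hr at 37 degree Celsius, 95% humidity. CellTiter-Glo was added, plates sat 10 min at room temperature, then ATP-coupled luminescence was imaged as the viability read-out.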

HEK293 = test: as above; conditions: Five cell lines viability, CellTiter-Glo ATP luminescence, 48-72 h; max response: hits give low values
Method in brief: as §1

NIH3T3 = test: as above; conditions: Five cell lines viability, CellTiter-Glo ATP luminescence, 48-72 h; max response: hits give low values
Method in brief: as §1

HaCat [1] = test: as above; conditions: Five cell lines viability, CellTiter-Glo ATP luminescence, 48-72 h; max response: hits give low values
Method in brief: as §1

HACAT [2] = test: qHTS assay to identify novel small-molecules to repurpose for Merkel cell carcinoma treatment (AID 1296009); conditions: MCC and control cell lines, CellTiter-Glo viability, 72 h; at 44.8 µM (top of the series) unless noted
Method in brief: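 Cells exposed to NPC (8-point) and MIPE (11-point) compound dilutions for 72 hr at 37 degree celsius; viability read by CellTiter-Glo luminescence, normalized to no-cell and DMSO in-plate controls.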
Further: nearly all actives have a fitted effect of over 60% in size.

SMILES: Cc1noc(-c2ccc(-c3ccc(CC(=O)O)cc3)cc2)c1NC(=O)O[C@H](C)c1ccccc1Cl
- max response (CRL-7250): -11.1%
- max response (HEK293): -3.72%
- Potency (NIH3T3): 7.31 µM (active)

SMILES: CCOc1cc(C(C)(C)C)ccc1C1=N[C@@](C)(c2ccc(Cl)cc2)[C@@](C)(c2ccc(Cl)cc2)N1C(=O)N1CCN(CC(=O)N2CCOCC2)CC1
- Potency (CRL-7250): 14.8 µM (active)
- Potency (HEK293): 4.17 µM (active)
- Potency (NIH3T3): 10.1 µM (active)

SMILES: C=CC(=O)Nc1cccc(Nc2nc(Nc3ccc(OCCOC)cc3)ncc2F)c1
- Potency (CRL-7250): 5.17 µM (active)
- Potency (HEK293): 8.2 µM (active)
- Potency (NIH3T3): 5.8 µM (active)

SMILES: Cn1nc(-c2ccc(C(F)(F)F)cc2)nc2c(=O)n(C)c(=O)nc1-2
- Potency (CRL-7250): 14.6 µM (active)
- Potency (HEK293): 6.51 µM (active)
- Potency (NIH3T3): 1.3 µM (active)

SMILES: Cc1[nH]c(/C=C2\C(=O)Nc3ccc(S(=O)(=O)N(C)c4cccc(Cl)c4)cc32)c(C)c1C(=O)N1CCN(C)CC1
- outcome (CRL-7250): inactive
- Potency (HEK293): 6.51 µM (active)
- outcome (HaCat [1]): inactive
- outcome (HACAT [2]): inactive

SMILES: Cc1[nH]c2ccc(F)cc2c1-c1nc2c3cccnc3c3ncccc3c2[nH]1
- Potency (CRL-7250): 3.66 µM (active)
- Potency (HEK293): 4.61 µM (active)
- Potency (NIH3T3): 14.6 µM (active)

SMILES: O=C(Nc1cccnn1)N1CCN(c2nccc(-c3ccc(F)c(F)c3)n2)CC1
- max response (CRL-7250): -5.59%
- max response (HEK293): -4.09%
- max response (NIH3T3): -4.62%

SMILES: CC(C)(O)/C=C/C(=O)[C@](C)(O)[C@H]1[C@H](O)C[C@@]2(C)[C@@H]3CC=C4[C@@H](C[C@H](O[C@@H]5O[C@H](CO)[C@@H](O)[C@H](O)[C@H]5O)C(=O)C4(C)C)[C@]3(C)C(=O)C[C@]12C
- max response (CRL-7250): -1.87%
- max response (HEK293): -10.4%
- outcome (NIH3T3): inactive

SMILES: O=S(=O)(Nc1cc(Cl)c(Oc2cnc3ccccc3c2)c(Cl)c1)c1ccc(Cl)cc1Cl
- outcome (CRL-7250): inactive
- max response (HEK293): -18.7%
- outcome (HaCat [1]): inactive
- outcome (HACAT [2]): inactive

SMILES: CC[C@@H](Nc1c(Nc2cccc(C(=O)N(C)C)c2O)c(=O)c1=O)c1cc(C(C)C)co1
- max response (CRL-7250): 4.29%
- max response (HEK293): -14.3%
- outcome (HaCat [1]): inactive
- max response (NIH3T3): -6.94%
- outcome (HACAT [2]): inactive

SMILES: N#Cc1ccc(O[C@@H]2c3ccccc3C[C@H]2N2CCC[C@@H](N)C2)c(Cl)c1
- max response (CRL-7250): -27.9%
- Potency (HEK293): 20.6 µM (active)
- outcome (HaCat [1]): inactive
- outcome (HACAT [2]): inactive

SMILES: O=C(NO)c1cnc(N2CCN(S(=O)(=O)c3ccc4ccccc4c3)CC2)nc1
- Potency (CRL-7250): 7.96 µM (active)
- max response (HEK293): -106%
- Potency (NIH3T3): 2.24 µM (active)

SMILES: C[C@H](Nc1ncnc2nc[nH]c12)c1cc2cccc(Cl)c2c(=O)n1-c1ccccc1
- max response (CRL-7250): -26.4%
- max response (HEK293): -90.1%
- Potency (NIH3T3): 4.61 µM (active)

SMILES: Cc1cc(Nc2nc(-c3ccccc3)nc3ccccc23)n[nH]1
- Potency (CRL-7250): 5.17 µM (active)
- Potency (HEK293): 7.31 µM (active)
- Potency (NIH3T3): 9.2 µM (active)

SMILES: CC1CCC/C=C/C(=O)c2c(O)cc(O)cc2CC(=O)O1 (stereo unspecified)
- Potency (CRL-7250): 7.31 µM (active)
- Potency (HEK293): 4.11 µM (active)
- Potency (NIH3T3): 14.6 µM (active)

SMILES: C=C(C)C(=O)O[C@H]1[C@H]2C(=C)C(=O)O[C@@H]2C[C@@H](C)[C@@H]2O[C@@H]2C(=O)[C@](C)(O)[C@@H]1OC(=O)C(=C)C
- Potency (CRL-7250): 7.09 µM (active)
- Potency (HEK293): 2.52 µM (active)
- Potency (NIH3T3): 3.55 µM (active)

SMILES: Cc1nc(C#Cc2ccnc(Cl)c2)c(C)n1-c1ccc(F)cc1
- Potency (CRL-7250): 18.4 µM (active)
- Potency (HEK293): 7.31 µM (active)
- max response (NIH3T3): -10.7%

SMILES: COC(=O)C1=COC(O[C@@H]2O[C@H](CO[C@@H]3O[C@H](COC(=O)/C=C\c4ccc(O)cc4)[C@@H](O)[C@H](O)[C@H]3O)[C@@H](O)[C@H](O)[C@H]2O)C2C(CO)=CCC12 (stereo partly specified)
- max response (CRL-7250): -64.3%
- max response (HEK293): -82.6%
- max response (NIH3T3): -28.7%

SMILES: C#CC(=O)N(c1ccc(OC)cc1OC)C(C(=O)NCC(=O)OCC)c1cccs1 (stereo unspecified)
- Potency (CRL-7250): 0.206 µM (active)
- Potency (HEK293): 0.259 µM (active)
- Potency (NIH3T3): 0.164 µM (active)

SMILES: Nc1ncnc2c1nc(Cl)n2C1OC2COP(=O)(O)OC2C1O (stereo unspecified)
- Potency (CRL-7250): 6.51 µM (active)
- Potency (HEK293): 1.64 µM (active)
- Potency (NIH3T3): 5.8 µM (active)

SMILES: CN1CCN(C2CCN(C(=O)Nc3cc(Oc4ccc(NC(=O)C5(C(=O)Nc6ccc(F)cc6)CC5)c(F)c4)ccn3)CC2)CC1
- Potency (CRL-7250): 9.2 µM (active)
- Potency (HEK293): 13 µM (active)
- Potency (NIH3T3): 2.59 µM (active)

SMILES: Cc1cc2c(cc1N1C(=O)c3cccc4c(CCCO)ccc(c34)C1=O)n(C)c(=O)n2C
- max response (CRL-7250): -31.8%
- max response (HEK293): -71.7%
- Potency (NIH3T3): 1.53 µM (active)

From PubChem BioAssay (NCATS)
